BoNT F protease = BoNT/F light chain protease inhibitors, primary screen, biochemical, flow cytometry, MLPCN library; AID 588497, 2011; inhibition, % at 10 µM; Multiplex microsphere protease cleavage assay; 360,000 tested, 0.22% active; Botulinum neurotoxin type F light chain protease (Clostridium botulinum); in the data active = inhibition above about 35%, passing the limit was not always enough; inconclusive = no clear call, values can overlap the other calls; note: plate controls were buffer without enzyme for full effect and enzyme alone for no effect
Autofluor counter = counter-screen for toxin protease inhibitors: compound fluorescence; fluorescence intensity (concentration not given with the values); compound autofluorescence counterscreen, microsphere flow cytometry; active compounds read high; 360,000 tested, 3.1% active; in the data active = fluorescence intensity above about 16000; inconclusive = no clear call, values can overlap the other calls
BoNT A protease = BoNT/A light chain protease inhibitors, primary screen, biochemical, flow cytometry, MLPCN library; 360,000 tested, 0.17% active; multiplex microsphere protease substrate cleavage; inhibition, % at 10 µM; AID 588499, 2011; Botulinum neurotoxin type A light chain protease (Clostridium botulinum A str. ATCC 3502); note: plate controls were buffer without enzyme for full effect and enzyme alone for no effect
VHR inh abs = VHR1 phosphatase inhibitors, primary screen, biochemical, absorbance, uHTS | 290,000 tested, 0.52% active | recombinant VHR phosphatase, pNPP absorbance | AID 1654, 2009 | inhibition, % at 13.3 µM; in the data active = inhibition above about 50%
Target sequence (P51452 whole entry, looked up): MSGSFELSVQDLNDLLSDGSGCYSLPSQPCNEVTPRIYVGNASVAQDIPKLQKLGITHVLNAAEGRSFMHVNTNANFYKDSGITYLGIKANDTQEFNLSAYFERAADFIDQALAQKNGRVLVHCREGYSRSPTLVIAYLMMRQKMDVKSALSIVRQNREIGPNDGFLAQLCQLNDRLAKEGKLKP
MazEF act = activators of E. coli MazEF toxin-antitoxin RNase, primary screen, biochemical, fluorescence, uHTS; Endoribonuclease toxin MazF (Escherichia coli (strain K12)), P0AE70; 350,000 tested, 0.32% active; activation, % at 20 µM; FAM/BHQ RNA-DNA oligo cleavage fluorescence, 5 h; in the data active = activation above about 50%
Target sequence (P0AE70 whole entry, looked up): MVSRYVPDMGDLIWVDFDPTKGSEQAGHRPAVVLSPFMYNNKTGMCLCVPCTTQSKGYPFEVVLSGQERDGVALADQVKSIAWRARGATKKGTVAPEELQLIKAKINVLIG
Anthrax LF prot = Bacillus anthracis LF protease inhibitors, primary screen, biochemical, multiplex microsphere, MLPCN library; Lethal factor (Bacillus anthracis), P15917; multiplex microsphere protease cleavage assay; inhibition, % at 10 µM; 360,000 tested, 0.12% active; AID 588501, 2011; note: plate controls were buffer without enzyme for full effect and enzyme alone for no effect
* = called active by the depositor; ? = inconclusive; / = no result shown. Hits are enriched below; roughly 4.1% of the tested compounds scored in any of these assays. Cut-off read from the data, not from the text of the source, unless noted: active = inhibition above about 30%; inconclusive = no clear call, values can overlap the other calls; inactive = below that.

SMILES	BoNT F protease	Autofluor counter	BoNT A protease	VHR inh abs	MazEF act	Anthrax LF prot
COc1cc2[nH]c3c(=O)n(CCN4CCCCC4)cnc3c2cc1OC	8.1	3341	-0.6	53.4*	3.1	-1.4
Cc1ccccc1NC(=O)Cn1nc(-c2ccccc2)nc1-c1ccccc1	1.1	16150*	0.7	23.7	-31.2	-0.3
O=C(Nc1cccc(-c2nc3ccccc3s2)c1)c1ccc2c(c1)OCO2	3.7	9589	1.8	9.5	-7.9	-1.2
O=C(O)c1oc2ccccc2c1-n1cccc1	-1.7	16703*	-1.7	-11.2	0.6	-3.6
COC(=O)c1ccc(N/C(C)=C/C(=O)c2ccc(C)o2)cc1	-1.4	16289*	-0.5	16.9	3.8	-3.9
Cc1ccccc1C(=O)N1CCc2ccccc2C1	9.8	12240	0.9	3.2	0.3	2.1
Cc1cc(C(=O)NCc2ccccc2Br)no1	-3.3	21781*	?	-7.5	-2.3	-0.9
O=C(O)c1ccc(OCCN2CCCC2=O)cc1	-279.2	19644*	-50.8	24.9	4.4	-35.2
O=C(c1cccc(Br)c1)c1nc2ccccc2[nH]c1=O	12.6	4281	0.5	/	/	5.5
Cc1ccc(S(=O)(=O)N(C)CCCC(=O)N2CCCCC2)cc1	15.5	3936	1.0	8.1	-1.6	0.7
C[C@H](CO)N1C[C@H](C)[C@H](CN(C)Cc2cncnc2)Oc2ncc(C#CC3(O)CCCC3)cc2C1=O	-5.3	3852	-0.5	/	11.5	-2.1
COC(=O)c1ccccc1NC(=O)NC1CCCC1	0.3	2246	-0.2	21.2	-4.5	-1.0
COc1ccc(CNc2oc(Cc3cccc4ccccc34)nc2C#N)cc1	-17.8	2906	0.6	-2.5	-1.4	-3.8
CC(C)NC(=O)OCc1c(COC(=O)NC(C)C)c([N+](=O)[O-])n2c1CCC2	3.7	5237	-0.2	/	/	2.0
O=C(c1cccs1)N1CCN(S(=O)(=O)c2ccccc2)CC1	-3.5	16321*	-0.9	18.6	12.2	-1.9
CCOC(=O)N1CCN(C(=O)c2ccc(N(Cc3ccc(C)cc3)S(C)(=O)=O)cc2)CC1	-2.0	23851*	-2.2	18.7	-8.7	-3.0
Cc1cc(C)n(-c2nc(NCCN(C)C)c3c4c(sc3n2)COC(C)(C)C4)n1	29.4	3541	0.7	17.2	12.8	?
CC(C)[C@H](NC(=O)c1cccc(CN(Cc2ccccc2)C(=O)c2ccccc2)c1)C(=O)O	?	3422	?	/	-2.7	-7.6
O=C(Nc1cccc([N+](=O)[O-])c1)NC1CCCCCCC1	1.0	5199	1.5	7.4	-0.1	0.1
Cc1ccc(S(=O)(=O)N2C[C@H]3N(C(=O)OC(C)C)N(C(=O)OC(C)C)C[C@H](OC(=O)NCc4ccco4)[C@@]3(O)C2)cc1	-0.9	3324	-0.4	/	4.2	-4.4
Clc1ccc(Cl)c(-c2ccc(/C=N/c3ncn[nH]3)o2)c1	1.2	22627*	?	10.7	2.6	-12.3
O=C(CSc1ccc2nnc(CCNC(=O)c3ccccc3)n2n1)NCc1ccccc1	-1.4	5752	0.9	45.2	3.9	-1.0
CN(C)CCN1C(=O)C(O)=C(C(=O)c2cc3ccccc3o2)C1c1cccc(Br)c1 (stereo not drawn)	-6.0	22182*	?	0.8	-14.2	-3.3
Cc1ccc(S(=O)(=O)NC2(C(=O)O)CCCCC2)cc1	-1.9	23381*	-2.0	-12.3	3.2	-1.1
Cc1nn(CCOc2ccccc2)c(=O)n1-c1ccc(F)cc1	1.4	16122	1.3	37.0	-0.1	-5.3
SMILES	BoNT F protease	Autofluor counter	BoNT A protease	VHR inh abs	MazEF act	Anthrax LF prot
O=C(Nc1ccc(Cl)cn1)c1cccc(S(=O)(=O)N2CCOCC2)c1	5.7	20815*	4.4	14.6	-10.0	-0.5
Cc1ccsc1C(=O)NCc1ccc(Cl)cc1	-68.0	?	-2.9	/	-4.9	-9.3
CCn1c2ccc(F)cc2c2nc3ccccc3nc21	4.1	4724	19.8	21.9	1.0	-2.7
CC(C)=CC(=O)Nc1nnc(-c2cccnc2)s1	7.3	4596	0.4	53.4*	-1.9	-2.5
Cc1cccc(-n2c(CCn3nc(C)c([N+](=O)[O-])c3C)n[nH]c2=S)c1	0.3	16467*	-0.7	47.3	-1.5	-2.6
O=C(Cn1ccc2ccccc2c1=O)NCCC(=O)N1CCCCC1	6.2	5848	-0.3	1.1	9.6	0.2
CC(=O)Nc1ccc(NC(=O)C/C(C)=N/NC(=O)c2cccc3ccccc23)cc1	4.6	4043	1.4	11.3	11.9	-5.7
COCCOC(=O)c1c(C)n(C)c2ccc(OC(=O)c3cccs3)cc12	-4.9	16814*	-2.0	11.8	5.1	-2.4
COc1cccc(CN2CCSCC2)c1OC	10.9	3808	1.9	10.7	1.8	-21.2
CC(=O)O/N=C/c1c(N2CCOCC2)n(C)c2ccccc12	-1.0	23889*	-2.0	39.5	4.1	-6.1
O=C(CSc1nc2ccccc2c(=O)n1NC(=O)c1ccccc1)c1ccccc1	1.3	22548*	-0.4	21.3	0.4	-5.2
Cc1ccc(C(=O)O/N=C/c2c(N3CCOCC3)n(C)c3ccccc23)cc1	-24.6	5928	-1.1	24.7	1.9	-9.8
COCCOc1cc(NC(=O)c2cccc(OC)c2)c(Cl)cc1Cl	-5.7	4804	-0.4	-1.4	-2.0	4.3
CCOc1ccc(C2=Nn3c(nnc3-c3ccccc3OC)SC2)cc1	0.8	22729*	1.1	37.5	6.8	0.2
CCOc1ccccc1OCc1nn2c(COc3ccccc3)nnc2s1	-0.2	16185*	0.9	10.8	8.0	-0.6
O=C(Nc1ccc(O)c(-c2nc3ccccc3s2)c1)c1cccs1	-3.7	2576	-0.3	5.4	52.9*	-1.3
NC(=O)c1c(NC(=O)c2c(F)cccc2F)sc2c1CCN(Cc1ccccc1)C2	-6.2	6169	-1.4	21.2	2.2	1.9
CCCSC1=C(C#N)C(c2ccccc2OCC)CC(=O)N1 (stereo not drawn)	-7.4	23587*	-3.4	6.0	4.0	-2.4
CC(=O)c1cc(NC(=O)c2ccc(C)cc2)c(=O)oc1/C=C/N(C)C	-9.3	4103	-0.2	-3.7	-75.3	-5.4
CC(C)[C@H](NC(=O)NCc1ccc(Cl)cc1)C(=O)O	-0.1	23334*	-2.3	16.2	3.0	0.8

Source: PubChem (several laboratories)
